# In PubChem BioAssay:
# Activity calls are given as the source filed them.
# Tests used:
# [1] = optical density shifts of acrAB sulA E. coli – strain DRC41, OD650, 48 h, E. coli filamentation inducer project, primary screen (AID 1152); details: higher = more signal, called active from +8 up or from −8 down;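 further: E. coli MC1000 strain DRC41 lacking acrAB efflux pump and sulA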
# [2] = probe aLefty1 binding on compound microarray – biochemical, small-molecule microarray, 635/667 nm fluorescence, primary screen (AID 1153); details: higher = more signal;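 further: score merges spot fluorescence with signal-to-noise ratio from the scanned slide images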
# [3] = plasmodial surface anion channel blockers, osmotic lysis – cell-based, P. falciparum Indochina, OD700, 1 h, primary screen (AID 1154); details: P. falciparum Indochina infected RBC osmotic lysis, higher = more signal, called active from +8 up or from −8 down
# [4] = plasmodial surface anion channel blockers, osmotic lysis – cell-based, P. falciparum Indochina, OD700, 2 h, primary screen (AID 1155);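 further: lysis reports solute entry through the parasite surface anion channel PSAC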; details: P. falciparum Indochina infected erythrocytes, higher = more signal, called active from +8 up or from −8 down
# [5] = changes in parasitized red cell lysis, either direction – P. falciparum Indochina, OD700, 3 h, PSAC antagonist project, primary screen (AID 1156); details: P. falciparum-infected erythrocytes, osmotic lysis, higher = more signal, called active from +8 up or from −8 down
# [6] = plasmodial surface anion channel blockers, osmotic lysis – cell-based, P. falciparum Indochina, OD700, 18 h, primary screen (AID 1157); details: P. falciparum Indochina infected erythrocytes, osmotic lysis OD700, 18 h; higher = more signal, called active from +8 up or from −8 down
# [7] = S6 kinase pathway phospho-S6 level changes – cell-based, A549, cytoblot, luminescence, serum-stimulated, primary screen (AID 1158); details: 5 h, higher = more signal;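 further: serum-stimulated A549 lung adenocarcinoma cells; signal is phosphorylated S6 detected by cytoblot immunostaining with HRP secondary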
# [8] = target: NADPH oxidase 2 (Homo sapiens) (UniProt P04839); experiment: compounds shifting NOX2 Amplex Red fluorescence – cell-based, HEK293-NOX2, PMA-stimulated, NOX inhibitor project, primary screen (AID 1159); details: 45 min, higher = more signal, called active from +8 up or from −8 down; further: test concentration not given here
# [9] = target: NADPH oxidase 4 (Homo sapiens) (UniProt Q9NPH5); experiment: compounds shifting NOX4 Amplex Red fluorescence – cell-based, HEK293-NOX4, tetracycline-induced, NOX inhibitor project, primary screen (AID 1160); details: HEK293-NOX4, Amplex Red H2O2 fluorescence, 45 min; higher = more signal, called active from +8 up or from −8 down
# [10] = target: NADPH oxidase 5 (Homo sapiens) (UniProt Q96PH1); experiment: compounds shifting NOX5 Amplex Red fluorescence – cell-based, HEK293-NOX5, NOX inhibitor project, primary screen (AID 1161); details: HEK293-NOX5, ionomycin, 45 min, higher = more signal
# Chain of NADPH oxidase 5 (Homo sapiens) (Q96PH1 whole entry, looked up): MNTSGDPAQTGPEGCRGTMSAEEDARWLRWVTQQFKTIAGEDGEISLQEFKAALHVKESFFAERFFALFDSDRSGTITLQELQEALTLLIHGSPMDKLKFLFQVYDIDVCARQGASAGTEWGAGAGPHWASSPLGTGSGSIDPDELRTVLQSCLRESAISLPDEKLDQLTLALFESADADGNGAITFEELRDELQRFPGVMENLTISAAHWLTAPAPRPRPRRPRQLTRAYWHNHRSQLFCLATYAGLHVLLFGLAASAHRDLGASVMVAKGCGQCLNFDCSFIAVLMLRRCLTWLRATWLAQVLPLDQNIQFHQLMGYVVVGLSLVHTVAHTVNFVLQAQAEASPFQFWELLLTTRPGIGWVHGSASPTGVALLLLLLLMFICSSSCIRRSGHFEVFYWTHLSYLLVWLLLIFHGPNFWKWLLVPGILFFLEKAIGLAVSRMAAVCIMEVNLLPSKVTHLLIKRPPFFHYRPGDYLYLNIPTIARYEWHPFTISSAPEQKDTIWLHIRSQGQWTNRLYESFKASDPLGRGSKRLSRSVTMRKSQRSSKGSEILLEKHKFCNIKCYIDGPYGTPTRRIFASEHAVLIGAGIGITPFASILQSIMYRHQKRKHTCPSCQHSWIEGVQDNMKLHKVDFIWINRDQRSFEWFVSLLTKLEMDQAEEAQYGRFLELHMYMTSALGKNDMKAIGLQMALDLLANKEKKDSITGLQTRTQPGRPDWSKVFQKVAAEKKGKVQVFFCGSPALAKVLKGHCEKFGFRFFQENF
# Chain of NADPH oxidase 4 (Homo sapiens) (Q9NPH5 whole entry, looked up): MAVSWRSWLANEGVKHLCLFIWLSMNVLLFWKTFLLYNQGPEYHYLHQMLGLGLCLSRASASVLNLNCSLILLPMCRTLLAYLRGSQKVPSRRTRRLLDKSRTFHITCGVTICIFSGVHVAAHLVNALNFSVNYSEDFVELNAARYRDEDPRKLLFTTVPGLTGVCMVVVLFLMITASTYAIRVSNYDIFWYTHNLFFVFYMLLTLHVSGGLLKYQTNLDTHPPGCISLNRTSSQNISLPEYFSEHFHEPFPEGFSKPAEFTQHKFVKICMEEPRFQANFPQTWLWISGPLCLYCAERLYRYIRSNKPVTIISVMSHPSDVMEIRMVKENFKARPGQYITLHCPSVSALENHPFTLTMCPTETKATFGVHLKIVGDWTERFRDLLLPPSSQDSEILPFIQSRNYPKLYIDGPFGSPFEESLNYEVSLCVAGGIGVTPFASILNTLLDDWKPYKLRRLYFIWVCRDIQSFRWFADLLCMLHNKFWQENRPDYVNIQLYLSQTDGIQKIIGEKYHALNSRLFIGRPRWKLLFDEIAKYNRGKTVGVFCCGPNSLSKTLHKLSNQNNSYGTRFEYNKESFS
# Chain of NADPH oxidase 2 (Homo sapiens) (P04839 whole entry, looked up): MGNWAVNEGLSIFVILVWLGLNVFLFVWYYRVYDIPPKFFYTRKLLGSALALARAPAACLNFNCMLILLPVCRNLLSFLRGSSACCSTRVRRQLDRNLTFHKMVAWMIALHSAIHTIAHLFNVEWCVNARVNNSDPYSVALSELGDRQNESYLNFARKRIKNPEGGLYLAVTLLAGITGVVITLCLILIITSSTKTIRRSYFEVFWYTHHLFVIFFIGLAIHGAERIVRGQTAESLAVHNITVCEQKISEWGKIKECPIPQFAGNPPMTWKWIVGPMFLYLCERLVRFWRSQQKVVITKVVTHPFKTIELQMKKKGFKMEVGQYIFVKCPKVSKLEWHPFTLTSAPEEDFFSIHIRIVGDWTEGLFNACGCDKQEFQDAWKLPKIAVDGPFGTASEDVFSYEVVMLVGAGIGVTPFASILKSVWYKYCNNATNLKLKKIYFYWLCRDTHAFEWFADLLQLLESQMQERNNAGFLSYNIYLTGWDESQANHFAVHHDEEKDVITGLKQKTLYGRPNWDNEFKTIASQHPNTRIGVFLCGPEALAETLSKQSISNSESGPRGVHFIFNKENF
SMILES,z-score [1],composite z-score [2],z-score [3],z-score [4],z-score [5],z-score [6],z-score [7],z-score [8],z-score [9],z-score [10]
CCCCC(=C=CC[C@H](O)c1ccccc1OCCO)C[C@H](O)c1cc(Cl)cc(Cl)c1O,-0.0999 (inactive),-0.0989,15.9 (active),2.79 (inactive),-0.179 (inactive),1.46 (inactive),0.276,-0.565 (inactive),-1.5 (inactive),-2.02
[N-]=[N+]=Nc1ccccc1C[C@]1(C(=O)N2CCCCC2)N=C(c2ccc(OCCCO)cc2)O[C@H]1c1ccccc1N=[N+]=[N-],-0.866 (inactive),0.568,30.1 (active),28.3 (active),2.73 (inactive),7.18 (inactive),-0.359,-2.39 (inactive),0.341 (inactive),-1.08
CC(c1ccccc1)C(O)C1C=CC2C(=O)N(c3ccccc3)C(=O)C2N1Nc1ccccc1F (stereo not given),0.207 (inactive),0.0146,0.784 (inactive),-0.11 (inactive),-0.597 (inactive),-0.865 (inactive),0.0297,-0.652 (inactive),-0.714 (inactive),0.381
O=C1[C@H]2C=C(Br)[C@H](C[C@@H]2OCCOCCO)[C@@]12CO2,-0.927 (inactive),-0.276,0.658 (inactive),0.276 (inactive),-0.0195 (inactive),0.0588 (inactive),-0.391,1.36 (inactive),0.561 (inactive),0.0214
COC(=O)c1nc2oc1CC[C@@H](CO)NC(=O)N(C)Cc1cn(nn1)C[C@H](Cc1ccccc1)NC2=O,2.75 (inactive),-0.145,1.53 (inactive),0.394 (inactive),0.864 (inactive),0.0148 (inactive),0.225,-0.454 (inactive),0.917 (inactive),0.398
COc1ccc(C(=O)Nc2cccc(CN3C(=O)[C@@]4(O[C@@H](CC(=O)N5Cc6ccccc6C[C@H]5CO)[C@H]([Si](C)(C)c5ccc(OC)cc5)[C@H]4C)c4ccccc43)c2)cc1,-0.333 (inactive),0.139,4.24 (inactive),1.49 (inactive),0.712 (inactive),0.768 (inactive),1.33,-1.03 (inactive),0.0938 (inactive),-0.713
CN(C)CCCC[C@@H]1NC(=O)[C@H]2C[C@@H](C(=O)NCCCCCNC(=O)CS)[C@@H](c3ccc(O)cc3)N2C1=O,0.445 (inactive),-0.0196,0.93 (inactive),0.683 (inactive),-0.988 (inactive),0.153 (inactive),-0.0137,0.394 (inactive),-0.265 (inactive),0.877
COc1ccc([Si](C)(C)[C@H]2[C@H](CC(=O)N(CCO)Cc3ccccc3)O[C@@]3(C(=O)N(Cc4cccc(N5C(=O)c6cccc7cccc5c67)c4)c4ccccc43)[C@@H]2C)cc1,1.33 (inactive),-0.0507,13.2 (active),0.787 (inactive),-0.924 (inactive),-0.34 (inactive),2.67,0.38 (inactive),0.39 (inactive),1.83
Cn1c2c(c3ccccc31)C(=O)C1NC2C=CC1(C)C(=O)OCc1ccccc1 (stereo not given),-1.14 (inactive),0.125,0.395 (inactive),0.896 (inactive),0.808 (inactive),0.484 (inactive),-0.495,-0.343 (inactive),-1.52 (inactive),1.31
[N-]=[N+]=Nc1ccccc1[C@@H]1OC(c2ccc(OCCCO)cc2)=N[C@]1(CCS(=O)(=O)c1ccccc1)C(=O)N1CCCCC1,-0.112 (inactive),1.12,30.2 (active),25 (active),1.7 (inactive),3.94 (inactive),-0.174,-1.33 (inactive),1.85 (inactive),1.52
C=C(C(=O)CC[C@H](OC(=O)c1cccnc1)c1ccccc1OCCO)C(C)C,-0.378 (inactive),0.188,9.51 (active),0.943 (inactive),0.611 (inactive),0.381 (inactive),0.142,-1.85 (inactive),-0.81 (inactive),-2.03
C=CC[C@@]1(C(=O)NCCN2CCOCC2)N=C(c2ccc(OCCCO)cc2)O[C@@H]1c1ccccc1CN=[N+]=[N-],-0.121 (inactive),0.0193,24.4 (active),13.4 (active),2.29 (inactive),0.203 (inactive),1.15,-0.842 (inactive),0.908 (inactive),-0.701
COCCOC(=O)N1C(=O)[C@@]2(c3cc(C#CCCO)ccc31)[C@H](C(=O)NC[C@H](O)c1ccccc1)[C@H]1C(=O)O[C@H](c3ccccc3)[C@H](c3ccccc3)N1[C@@H]2c1ccc(OCCO)cc1,1.96 (inactive),-0.0276,3.45 (inactive),1.02 (inactive),-0.431 (inactive),0.212 (inactive),0.568,1.75 (inactive),1.13 (inactive),-0.0265
[N-]=[N+]=NCc1ccccc1C[C@@]1(C(=O)NCc2ccccc2)N=C(c2ccc(OCCCO)cc2)O[C@@H]1c1ccccc1CN=[N+]=[N-],0.561 (inactive),0.7,26.1 (active),15.3 (active),1.58 (inactive),1.87 (inactive),-0.633,-1.03 (inactive),-0.17 (inactive),-0.353
O=C(NCC(O)CO)[C@]1(CCS(=O)(=O)c2ccccc2)N=C(c2ccc(OCCCO)cc2)O[C@@H]1c1ccccc1 (stereo not given in full),-0.374 (inactive),0.0371,25.6 (active),6.78 (inactive),1.61 (inactive),0.987 (inactive),-0.516,1.4 (inactive),0.762 (inactive),-0.186
CC(C)C(O)C1C=CC2C(=O)N(C)C(=O)C2N1N1CCCCC1 (stereo not given),-1.77 (inactive),0.134,0.193 (inactive),1.22 (inactive),0.0667 (inactive),1 (inactive),-0.87,-0.569 (inactive),-0.278 (inactive),-1.52
CCCCCCCCCCC(O)C1C=CC2C(=O)N(c3ccccc3)C(=O)C2N1Nc1ccc([N+](=O)[O-])cc1 (stereo not given),-1.14 (inactive),0.315,5.24 (inactive),2.56 (inactive),-1.8 (inactive),2.11 (inactive),-0.235,0.309 (inactive),-0.243 (inactive),0.627
CS(=O)(=O)CCOC(=O)C1=CC(c2ccc(CO)cc2)=CC(c2cccs2)N(Cc2cccc(OC(F)(F)F)c2)C=C1C(=O)OCCS(C)(=O)=O (stereo not given),-2.86 (inactive),0.0575,14.8 (active),4.37 (inactive),0.869 (inactive),1.95 (inactive),0.158,-2.07 (inactive),-1.09 (inactive),-2.37
COC(=O)[C@@]1(Cc2ccccc2)[C@H]2c3cc(C(=O)N(C)C)n(Cc4cc(F)c(F)c(F)c4)c3C[C@H]2CN1C(=O)c1ccccc1,-1.61 (inactive),0.611,8.57 (active),1.65 (inactive),0.893 (inactive),1.4 (inactive),-0.0786,-0.0214 (inactive),1.57 (inactive),2.13
NC(=O)[C@]1(Cc2ccccc2)N=C(c2ccc(OCCCO)cc2)O[C@@H]1c1ccccc1,-0.465 (inactive),0.351,26.5 (active),15.6 (active),0.531 (inactive),2.19 (inactive),-0.0349,-0.273 (inactive),-0.228 (inactive),0.575
CCCCCN1CC=CC23O[C@@H]4C=CCCOC(=O)C4[C@H]2C(=O)N(CCCO)[C@@H]3C1=O (stereo not given in full),2.03 (inactive),-0.151,-0.235 (inactive),-1.49 (inactive),1.17 (inactive),-1.02 (inactive),0.655,-1.16 (inactive),-1.08 (inactive),-0.705
O=C1c2ccccc2[C@](Cc2ccccc2I)(C(=O)O)[C@H](c2ccc(CO)cc2)N1Cc1ccccc1C(F)(F)F,-0.0668 (inactive),0.215,3.59 (inactive),1.01 (inactive),0.737 (inactive),0.915 (inactive),-0.419,1.66 (inactive),-0.832 (inactive),-0.533
CC(=O)n1cc(C(O)C2C=CC3C(=O)N(c4ccccc4)C(=O)C3N2Nc2ccc(C#N)cc2)c2ccccc21 (stereo not given),-0.947 (inactive),0.201,21.5 (active),6.32 (inactive),0.566 (inactive),1.37 (inactive),-0.784,-1.15 (inactive),-4.31 (inactive),-3.01
Cc1ccc(S[C@]2(C(=O)NCCCN(C)C)CC(=O)N(C(C)C)[C@@H]2c2ccc(CO)cc2I)cc1,0.997 (inactive),0.264,6.19 (inactive),-0.185 (inactive),1.38 (inactive),0.277 (inactive),-0.265,0.347 (inactive),-0.675 (inactive),2.17
CCCCN1CC=CC23O[C@@H]4C=CCCOC(=O)C4[C@H]2C(=O)N(CCCO)[C@@H]3C1=O (stereo not given in full),0.62 (inactive),-0.321,0.158 (inactive),-1.01 (inactive),0.224 (inactive),-1.34 (inactive),0.243,-0.168 (inactive),-1.73 (inactive),-1.34
CCCC[C@H]1OB(O)C[C@H]2C1=C(C)Cn1c(=O)n(-c3ccccc3)c(=O)n12,-2.02 (inactive),-0.677,0.0016 (inactive),0.408 (inactive),0.393 (inactive),0.181 (inactive),0.441,-0.59 (inactive),-0.181 (inactive),-0.278
